Hits are enriched below; roughly 14% of the tested compounds scored in any of these assays.
Pf growth 48h: P. falciparum growth inhibition at 48 hours (one generation); P. falciparum luciferase growth in erythrocytes, 48 h; 5.9% of 310,000 active; Potency, µM (titrated, usually from 28.7 µM), for the others: at the highest dose activity change, negative = inhibition, usual class: inhibitors; note: potency is the fitted concentration of half-maximal effect
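Firefly luciferase activity from engineered P. falciparum reports growth; inhibitors lower the luminescent signal. Cultures contained 2% hematocrit erythrocytes at 0.1% final parasitemia.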
Pf growth 96h: inhibits malaria parasite growth, 96 h. P. falciparum luciferase reporter growth, 96 h. 6.9% of 320,000 active. Potency, µM (top dose mostly 28.7 µM), for the others: at the highest dose activity change, negative = inhibition, hits mostly inhibitors; note: potency is the fitted concentration of half-maximal effect
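Luminescence readout: decreased luciferase signal marks inhibited growth of reporter-expressing P. falciparum in infected red cells (2% hematocrit, 0.05% parasitemia final), exposed to compound two generations (96 h, 37 C, 5% CO2).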
Giardia FBPA inh: Giardia lamblia aldolase inhibition; purified Giardia FBPA; 0.71% of 290,000 active; AID 2451; A8B2U2; Potency, µM (series often up to 59.6 µM), inactives show top-dose activity, negative = inhibition, actives largely listed as inhibitors; note: potency is the fitted concentration of half-maximal effect; nearly all actives have a fitted effect of over 55% in size
Target sequence (A8B2U2 whole entry, looked up): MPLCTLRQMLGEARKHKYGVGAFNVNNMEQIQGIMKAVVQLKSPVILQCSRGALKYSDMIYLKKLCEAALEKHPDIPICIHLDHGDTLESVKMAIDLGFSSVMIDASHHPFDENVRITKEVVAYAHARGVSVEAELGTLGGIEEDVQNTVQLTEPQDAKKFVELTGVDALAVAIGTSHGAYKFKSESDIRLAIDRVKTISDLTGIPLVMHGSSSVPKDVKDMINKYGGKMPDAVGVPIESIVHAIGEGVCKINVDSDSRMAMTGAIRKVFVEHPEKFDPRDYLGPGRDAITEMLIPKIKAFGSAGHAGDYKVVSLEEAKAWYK
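40 nM FBPA preincubated 10 min at RT with compound (up to 57.5 uM final), then substrate plus GAPDH/TPI/NAD/arsenate coupling and diaphorase/resazurin added. Fluorescence read after 20 min at RT, 525/598 nm.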
HCMV inh: blocks human cytomegalovirus replication; HFF cells, HCMV-luciferase reporter, 72 h; hits give low values; activity change, negative = inhibition, % at 57.5 µM; 4.5% of 410,000 active; AID 1259415; in the data active = activity change below about -60%; inconclusive = no clear call, values can overlap the other calls; inactive = above about -39%
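After 16 h attachment at 37C, HFF cells received test compound and HCMV-luciferase (1 PFU/cell); reporter luminescence read 72 h later, data normalized against buffer-only and known inhibitor Salinomycin.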
Sm TGR block: S. mansoni TGR enzyme inhibition; Q962Y6; purified TGR, DTNB reduction, TNB absorbance 405 nm; Potency, µM (highest dose often 114 µM), without a hit: at the highest dose activity change, negative = inhibition, actives largely listed as inhibitors; 3% of 360,000 active; AID 485364; note: potency is the fitted concentration of half-maximal effect; nearly all actives have a fitted effect of over 60% in size
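Kinetic colorimetric format: TGR-catalysed, NADPH-driven DTNB reduction monitored via TNB absorbance. Enzyme dispensed at 20 nM; compound exposure 15 min at room temperature before reaction start.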
Active calls of the source: *; i = inactive; u = inconclusive; x = no result given. Unless noted, calls come from the whole dose curve; as a rule, active = well fitted curve in the direction sought with a large enough effect; inconclusive = small, poorly fitted or top-dose-only effect, or another doubt; inactive = no such curve, though single readings can be large; an effect the other way counts as inactive or inconclusive. % is set by controls: 0 for no effect and ±100 for the full control effect.

SMILES	Pf growth 48h	Pf growth 96h	Giardia FBPA inh	HCMV inh	Sm TGR block
O=C1CCCN1CCC(=O)N1CCCC(N2CCN(c3ccccc3F)CC2)C1 (centres undefined)	0%	24%	x	-11	-18%
COc1ccccc1CNc1nc(NCCOc2ccccc2Cl)c2sccc2n1	x	x	x	-61*	x
COc1cc([C@@H]2CC=C(C(=O)O)[C@H](c3ccc(C)cc3)N2S(=O)(=O)c2ccc(C)cc2)cc(OC)c1OC	x	x	x	-18	x
O=C(NCCc1ccccn1)c1cncc(Br)c1	62%	70%	16%	10	-9%
O=c1c2c3c(sc2n2cnnc2n1Cc1ccccc1)CN(Cc1ccccc1)CC3	10µM*	u	-12%	10	-16%
CCOC(=O)c1c(C)oc2ncnc(Nc3cc(Cl)ccc3OC)c12	x	x	x	4	7%
COc1cc(/C=N/NC(=O)CNC(=O)/C=C/c2ccco2)cc(OC)c1OC	5%	24%	10%	0	50µM*
Cc1ccccc1Nc1c(-c2ccccn2)nc2ccccn12	2.6µM*	-17%	-29%	-98*	3%
CC[C@]12C(=O)N(C)C[C@H]([C@@H]3C(=O)N(Cc4ccccc4)C(=O)[C@@H]31)N2C(=O)c1ccc(Br)cc1	x	x	x	-26	x
COc1ccc(CCNCc2ccccc2)cc1	-8%	9%	u	u	u
CCN(CC)c1ccc(/C=c2\sc3nc4ccccc4n3c2=O)c(O)c1	8.3µM*	10µM*	-1%	-36	-14%
COCCNC(=S)N1CCN(c2ccc(Cl)cc2)CC1	6%	u	8%	-34	8%
O=C(Nc1ccccc1)N1CCSc2cc(Cl)ccc21	3%	u	-1%	10	9%
O=C(C1=C[C@@H]2[C@H]3C(=O)N(c4ccc(Cl)cc4)C(=O)[C@H]3[C@@H](C(=O)c3ccc(Cl)cc3)N2C=C1)c1ccccc1	-16%	u	-16%	-32	14µM*
Cc1[nH]c2c(ccc3cccnc32)c1C	18%	19%	-14%	-10	-17%
Cc1noc(C)c1CSCC(=O)N(C)CC(=O)Nc1ccccc1C(F)(F)F	-28%	-23%	x	10	-2%
O=C(Nc1ncccc1O)c1ccc(NS(=O)(=O)c2ccc3[nH]c(=O)[nH]c3c2)cc1	0.13µM*	0.1µM*	x	u	-9%
Cc1ccc(NC(=O)Cn2c(O)c(N=NC(=O)c3cc4ccccc4cc3O)c3ccccc32)cc1	26%	-29%	-17%	-101*	-5%
CCCOc1ccc(CN(C(=O)c2nc(SC(C)C)ncc2Cl)C2CCS(=O)(=O)C2)cc1 (centres undefined)	x	x	x	-63*	2%
O=C(O)c1cc(C(=O)O)c(-c2ccccc2)c(C(=O)O)c1	2.9µM*	u	16%	1	5%
Cc1ccc(CNC(=O)C2CC(c3cc(C(F)(F)F)cc(C(F)(F)F)c3)=NO2)o1 (centres undefined)	22%	48%	0%	70	18µM*
Cc1ccc(NC(=O)C2CCN(S(=O)(=O)c3ccc4c(c3)NC(=O)C(C)S4)CC2)c(Cl)c1 (centres undefined)	10µM*	u	x	0	5%
O=C1c2oc3ccc(Cl)cc3c(=O)c2C(c2ccccn2)N1CCCN1CCOCC1 (centres undefined)	u	-25%	-6%	13	13µM*
CC1CCN(Cc2c(C(=O)N/N=C/c3cc(Cl)ccc3O)nnn2-c2nonc2N)CC1	u	3%	7%	-100*	-1%
CCCCn1nc(C(=O)NNC(=O)c2ccncc2)c2ccccc2c1=O	12%	u	x	x	8%
